Measurements from the supplement of paper PMC10849652.
The full data set covers some 8,800 targets. This sample favours those with a hit. About 0.5% of all pairs of compound and target were hits.

compound: CS(=O)(=O)N1CCN(Cc2cc3nc(-c4cccc5[nH]ncc45)nc(N4CCOCC4)c3s2)CC1 [pictilisib]; experiment: log2 fold change, soluble protein after heating vs DMSO (PISA); higher = thermal stabilisation; K562 lysate, 10 uM; active = over 0.2 and 3.5 SD of the protein, either way, in both replicates (recomputed)
Summary of the method: (§1)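 Log-two fold change in thermal stability relative to solvent controls is reported from duplicates. For each sample, crude K562 extract from dounce-homogenised pellets in PBS pH 7.4 with 1 mM MgCl2, at 1 mg/mL protein, was treated with 10 μM compound for 30 min. Aliquots heated for 3 min across 48°C-58°C were pooled, brought to 0.5% NP-40 at 4°C and cleared at 21,000xg for 90 min. The supernatant was quantified by TMTpro 16plex LC-MS/MS with channel sums equalised.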

UniProt Q9HAV0, sequence (Q9HAV0 whole entry, looked up): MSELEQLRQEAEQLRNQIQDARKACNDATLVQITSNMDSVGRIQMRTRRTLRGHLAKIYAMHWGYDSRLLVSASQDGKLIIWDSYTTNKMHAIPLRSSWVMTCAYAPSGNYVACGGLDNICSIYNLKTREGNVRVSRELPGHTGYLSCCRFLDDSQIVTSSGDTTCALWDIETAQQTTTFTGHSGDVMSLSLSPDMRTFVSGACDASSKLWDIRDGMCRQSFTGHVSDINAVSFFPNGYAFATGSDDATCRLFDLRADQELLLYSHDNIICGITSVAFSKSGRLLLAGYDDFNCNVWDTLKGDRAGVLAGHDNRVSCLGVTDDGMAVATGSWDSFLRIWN
UniProt Q96A47, sequence (Q96A47 whole entry, looked up): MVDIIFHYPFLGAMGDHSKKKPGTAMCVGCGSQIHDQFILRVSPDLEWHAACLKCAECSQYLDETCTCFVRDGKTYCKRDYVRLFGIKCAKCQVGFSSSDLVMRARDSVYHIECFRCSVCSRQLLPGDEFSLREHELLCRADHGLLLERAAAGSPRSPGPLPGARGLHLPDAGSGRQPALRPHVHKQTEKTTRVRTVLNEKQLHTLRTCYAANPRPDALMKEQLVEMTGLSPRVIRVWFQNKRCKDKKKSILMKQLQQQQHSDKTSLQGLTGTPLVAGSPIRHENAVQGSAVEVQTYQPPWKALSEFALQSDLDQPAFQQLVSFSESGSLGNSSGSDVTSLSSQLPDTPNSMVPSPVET
UniProt Q49A26, sequence (Q49A26 whole entry, looked up): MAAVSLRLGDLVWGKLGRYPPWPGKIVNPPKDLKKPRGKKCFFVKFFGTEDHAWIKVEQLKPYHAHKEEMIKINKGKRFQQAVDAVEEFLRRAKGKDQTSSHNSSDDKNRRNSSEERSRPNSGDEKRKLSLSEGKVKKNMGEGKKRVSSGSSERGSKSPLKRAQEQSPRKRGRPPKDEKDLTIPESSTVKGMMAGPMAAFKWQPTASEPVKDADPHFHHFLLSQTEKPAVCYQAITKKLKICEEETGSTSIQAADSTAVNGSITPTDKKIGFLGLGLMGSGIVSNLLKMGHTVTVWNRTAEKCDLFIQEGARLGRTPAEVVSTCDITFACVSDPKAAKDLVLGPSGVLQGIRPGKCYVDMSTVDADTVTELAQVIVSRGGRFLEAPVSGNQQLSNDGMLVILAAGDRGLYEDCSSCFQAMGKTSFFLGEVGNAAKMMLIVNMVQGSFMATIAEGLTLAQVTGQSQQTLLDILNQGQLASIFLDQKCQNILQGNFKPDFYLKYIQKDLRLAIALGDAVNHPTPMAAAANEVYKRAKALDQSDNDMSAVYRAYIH
UniProt Q96AB3, sequence (Q96AB3 whole entry, looked up): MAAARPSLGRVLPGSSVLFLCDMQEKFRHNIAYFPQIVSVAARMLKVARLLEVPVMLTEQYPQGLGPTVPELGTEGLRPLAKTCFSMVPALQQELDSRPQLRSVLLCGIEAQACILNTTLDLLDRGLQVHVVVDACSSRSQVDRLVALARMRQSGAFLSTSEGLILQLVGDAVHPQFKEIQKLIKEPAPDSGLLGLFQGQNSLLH
UniProt P22692, sequence (P22692 whole entry, looked up): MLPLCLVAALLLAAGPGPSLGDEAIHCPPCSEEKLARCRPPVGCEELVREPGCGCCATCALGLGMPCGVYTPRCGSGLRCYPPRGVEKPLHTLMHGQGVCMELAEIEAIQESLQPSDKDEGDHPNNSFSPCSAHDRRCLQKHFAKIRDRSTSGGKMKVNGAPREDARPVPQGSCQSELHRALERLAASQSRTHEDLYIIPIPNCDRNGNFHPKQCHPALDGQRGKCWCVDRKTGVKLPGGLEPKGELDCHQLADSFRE
UniProt P11142, sequence (P11142 whole entry, looked up): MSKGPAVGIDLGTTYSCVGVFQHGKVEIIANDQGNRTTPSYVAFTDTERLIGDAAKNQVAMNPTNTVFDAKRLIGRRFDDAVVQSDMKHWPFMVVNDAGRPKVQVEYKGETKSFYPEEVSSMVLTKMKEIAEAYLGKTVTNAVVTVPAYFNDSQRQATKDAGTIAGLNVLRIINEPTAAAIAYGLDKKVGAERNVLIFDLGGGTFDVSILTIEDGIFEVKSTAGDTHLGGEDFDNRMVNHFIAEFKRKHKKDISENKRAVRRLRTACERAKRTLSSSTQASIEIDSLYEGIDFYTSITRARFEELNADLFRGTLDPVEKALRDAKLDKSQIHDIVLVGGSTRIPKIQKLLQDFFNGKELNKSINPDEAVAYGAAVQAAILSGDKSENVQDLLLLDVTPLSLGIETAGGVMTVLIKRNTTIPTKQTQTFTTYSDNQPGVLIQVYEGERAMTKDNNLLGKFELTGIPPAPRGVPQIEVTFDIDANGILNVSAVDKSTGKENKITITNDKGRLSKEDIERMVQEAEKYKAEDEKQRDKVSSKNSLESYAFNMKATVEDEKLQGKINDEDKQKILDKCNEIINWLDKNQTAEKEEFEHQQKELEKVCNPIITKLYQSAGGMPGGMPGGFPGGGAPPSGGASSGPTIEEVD
UniProt P40939, sequence (P40939 whole entry, looked up): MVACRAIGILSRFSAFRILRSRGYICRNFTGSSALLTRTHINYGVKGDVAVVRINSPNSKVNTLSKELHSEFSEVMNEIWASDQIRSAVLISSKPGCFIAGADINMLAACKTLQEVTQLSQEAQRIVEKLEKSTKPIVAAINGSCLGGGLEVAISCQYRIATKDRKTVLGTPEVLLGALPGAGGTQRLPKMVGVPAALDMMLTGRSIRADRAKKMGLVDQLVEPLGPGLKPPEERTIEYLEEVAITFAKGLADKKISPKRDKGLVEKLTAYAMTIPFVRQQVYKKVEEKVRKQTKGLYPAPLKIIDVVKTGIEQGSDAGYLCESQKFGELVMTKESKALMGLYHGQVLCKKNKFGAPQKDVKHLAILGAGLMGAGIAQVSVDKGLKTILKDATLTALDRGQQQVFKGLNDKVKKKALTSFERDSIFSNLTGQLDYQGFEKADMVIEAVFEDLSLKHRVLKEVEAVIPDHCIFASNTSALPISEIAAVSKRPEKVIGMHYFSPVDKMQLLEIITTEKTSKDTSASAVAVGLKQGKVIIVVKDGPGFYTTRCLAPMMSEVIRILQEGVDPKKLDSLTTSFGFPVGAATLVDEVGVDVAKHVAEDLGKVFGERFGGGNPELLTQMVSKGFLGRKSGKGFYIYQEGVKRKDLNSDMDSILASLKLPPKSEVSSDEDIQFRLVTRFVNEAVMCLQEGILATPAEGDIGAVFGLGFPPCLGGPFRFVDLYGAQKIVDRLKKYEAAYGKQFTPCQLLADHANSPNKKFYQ
UniProt Q9Y287, sequence (Q9Y287 whole entry, looked up): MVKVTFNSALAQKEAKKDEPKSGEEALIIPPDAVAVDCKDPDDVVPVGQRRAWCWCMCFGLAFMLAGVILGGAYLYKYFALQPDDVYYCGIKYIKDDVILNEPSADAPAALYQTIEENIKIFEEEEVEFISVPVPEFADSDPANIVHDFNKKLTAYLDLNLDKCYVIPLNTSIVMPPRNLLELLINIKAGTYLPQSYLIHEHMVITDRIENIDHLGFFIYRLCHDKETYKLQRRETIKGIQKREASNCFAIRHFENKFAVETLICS
UniProt Q9Y4H2, sequence (Q9Y4H2 whole entry, looked up): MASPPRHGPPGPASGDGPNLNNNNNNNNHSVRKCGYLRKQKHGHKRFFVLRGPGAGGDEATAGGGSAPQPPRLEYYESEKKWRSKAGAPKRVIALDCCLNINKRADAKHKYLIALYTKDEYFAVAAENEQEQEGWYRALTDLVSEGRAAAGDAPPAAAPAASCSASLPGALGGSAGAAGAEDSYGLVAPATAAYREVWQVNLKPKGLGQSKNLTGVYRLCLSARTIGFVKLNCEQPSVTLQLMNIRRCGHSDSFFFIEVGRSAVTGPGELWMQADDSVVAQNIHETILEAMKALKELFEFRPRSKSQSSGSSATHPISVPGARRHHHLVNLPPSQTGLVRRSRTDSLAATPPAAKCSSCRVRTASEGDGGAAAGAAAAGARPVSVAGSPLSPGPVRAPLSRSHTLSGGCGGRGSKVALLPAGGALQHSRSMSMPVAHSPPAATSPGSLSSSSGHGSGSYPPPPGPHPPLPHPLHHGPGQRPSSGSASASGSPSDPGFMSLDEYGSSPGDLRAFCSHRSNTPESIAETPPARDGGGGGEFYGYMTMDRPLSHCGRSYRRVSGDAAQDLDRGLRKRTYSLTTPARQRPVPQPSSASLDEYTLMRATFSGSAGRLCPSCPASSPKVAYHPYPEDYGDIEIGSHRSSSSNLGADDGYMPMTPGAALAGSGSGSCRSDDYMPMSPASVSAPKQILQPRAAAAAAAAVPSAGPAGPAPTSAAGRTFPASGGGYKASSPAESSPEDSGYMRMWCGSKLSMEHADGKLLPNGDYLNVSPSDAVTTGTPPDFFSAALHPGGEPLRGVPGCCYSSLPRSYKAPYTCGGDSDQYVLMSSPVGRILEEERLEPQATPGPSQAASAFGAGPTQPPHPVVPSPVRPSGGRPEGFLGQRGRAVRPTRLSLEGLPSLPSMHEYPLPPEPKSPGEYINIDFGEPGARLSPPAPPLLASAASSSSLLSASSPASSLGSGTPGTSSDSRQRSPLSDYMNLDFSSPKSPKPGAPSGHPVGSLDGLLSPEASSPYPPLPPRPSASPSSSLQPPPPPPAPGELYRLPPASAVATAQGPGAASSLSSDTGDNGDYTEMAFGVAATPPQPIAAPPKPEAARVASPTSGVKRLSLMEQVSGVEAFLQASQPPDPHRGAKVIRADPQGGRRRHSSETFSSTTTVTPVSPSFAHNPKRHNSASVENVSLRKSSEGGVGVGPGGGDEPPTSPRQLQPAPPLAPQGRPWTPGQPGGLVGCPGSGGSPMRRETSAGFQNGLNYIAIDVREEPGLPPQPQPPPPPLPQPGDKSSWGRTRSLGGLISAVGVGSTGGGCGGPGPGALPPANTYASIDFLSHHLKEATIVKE
UniProt P17096, sequence (P17096 whole entry, looked up): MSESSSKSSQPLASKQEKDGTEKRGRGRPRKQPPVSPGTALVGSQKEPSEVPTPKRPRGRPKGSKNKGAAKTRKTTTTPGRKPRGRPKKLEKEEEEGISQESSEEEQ

Target	log2 fold change
ISL2 (UniProt Q96A47)	0 (inactive)
IGFBP4 (UniProt P22692)	0.015 (inactive)
HNRNPUL1 (UniProt M0R247)	0.038 (inactive)
HSPA8 (UniProt P11142)	0.022 (inactive)
ISY1 isoform 1 (UniProt Q9ULR0)	0.011 (inactive)
ISOC2 (UniProt Q96AB3)	0.038 (inactive)
ITM2B (UniProt Q9Y287)	-0.087 (inactive)
IL18R1 (UniProt Q13478)	0.207 (inactive)
GSTM2 (UniProt P28161)	-0.011 (inactive)
HMGN5 (UniProt Q5JSK9)	0.017 (inactive)
GLYR1 (UniProt Q49A26)	0.045 (inactive)
HADHA (UniProt P40939)	0.077 (inactive)
HOMER3 (UniProt Q9NSC5)	0.42 (active)
HMGN4 (UniProt O00479)	-0.044 (inactive)
HNRNPL, A0A3B3ITJ4	-0.002 (inactive)
HTT (UniProt P42858)	-0.028 (inactive)
GYPA, A0A2R8Y7F9	-0.033 (inactive)
HNRNPM (UniProt M0QZM1)	0.076 (inactive)
H3-3A (UniProt P84243)	-0.018 (inactive)
GNB4 (UniProt Q9HAV0)	-0.031 (inactive)
JAK3 (UniProt P52333)	0.01 (inactive)
GPA33 (UniProt Q99795)	0.059 (inactive)
IRS2 (UniProt Q9Y4H2)	0.023 (inactive)

compound: C[C@@H](Oc1cc(-c2cnn(C3CCNCC3)c2)cnc1N)c1c(Cl)ccc(F)c1Cl [crizotinib]; experiment: as above
Summary of the method: as §1

Target	log2 fold change
HMGA1 isoform 2 (UniProt P17096)	0.125 (inactive)
HECW2 (UniProt Q9P2P5)	-0.075 (inactive)
ISL2 (UniProt Q96A47)	0.001 (inactive)
IGFBP4 (UniProt P22692)	-0.042 (inactive)
HSPA8 (UniProt P11142)	0.023 (inactive)
ISY1 isoform 1 (UniProt Q9ULR0)	0.01 (inactive)
ISOC2 (UniProt Q96AB3)	0.023 (inactive)
ITM2B (UniProt Q9Y287)	0.005 (inactive)
IL18R1 (UniProt Q13478)	-0.076 (inactive)
GLYR1 (UniProt Q49A26)	-0.058 (inactive)
HADHA (UniProt P40939)	0.063 (inactive)
GPN2 (UniProt Q9H9Y4)	0.007 (inactive)
HOMER3 (UniProt Q9NSC5)	0.021 (inactive)
GPLD1 (UniProt P80108)	-0.108 (inactive)
HMGN4 (UniProt O00479)	0.047 (inactive)
HNRNPD (UniProt D6RF44)	-0.086 (inactive)
HTT (UniProt P42858)	-0.042 (inactive)
HNRNPM (UniProt M0QZM1)	-0.07 (inactive)
H3-3A (UniProt P84243)	0.046 (inactive)
GNB4 (UniProt Q9HAV0)	0.106 (inactive)
JAK3 (UniProt P52333)	0.051 (inactive)
GORASP1 (UniProt Q9BQQ3)	0.015 (inactive)
IRS2 (UniProt Q9Y4H2)	-0.186 (inactive)
KATNBL1 (UniProt Q9H079)	-0.066 (inactive)

compound: C[C@H](C1=CC=C(C=C1)C(=O)NC2=C3C=CNC3=NC=C2)N; experiment: as above
Summary of the method: as §1

Target	log2 fold change
HMGA1 isoform 2 (UniProt P17096)	0.731 (active)
ISL2 (UniProt Q96A47)	0.609 (active)
IGFBP4 (UniProt P22692)	0 (inactive)
HNRNPUL1 (UniProt M0R247)	0.014 (inactive)
HSPA8 (UniProt P11142)	0.012 (inactive)
ISY1 isoform 1 (UniProt Q9ULR0)	-0.022 (inactive)
ISOC2 (UniProt Q96AB3)	0.05 (inactive)
ITM2B (UniProt Q9Y287)	-0.061 (inactive)
IL18R1 (UniProt Q13478)	-0.116 (inactive)
GTPBP6 (UniProt O43824)	0.149 (inactive)
GSTM2 (UniProt P28161)	0.121 (inactive)
GLYR1 (UniProt Q49A26)	0.019 (inactive)
HADHA (UniProt P40939)	-0.01 (inactive)
GPN2 (UniProt Q9H9Y4)	-0.035 (inactive)
HOMER3 (UniProt Q9NSC5)	0.048 (inactive)
HMGN4 (UniProt O00479)	1.19 (active)
HTT (UniProt P42858)	-0.012 (inactive)
GYPA, A0A2R8Y7F9	-0.562 (inactive)
IPP (UniProt Q9Y573)	0.067 (inactive)
ITGB1BP2 (UniProt Q9UKP3)	-0.18 (inactive)
H3-3A (UniProt P84243)	0 (inactive)
GNB4 (UniProt Q9HAV0)	-0.058 (inactive)
JAK3 (UniProt P52333)	0.418 (inactive)
GPA33 (UniProt Q99795)	-0.584 (active)
GORASP1 (UniProt Q9BQQ3)	-0.103 (inactive)
IRS2 (UniProt Q9Y4H2)	-0.578 (active)
KATNBL1 (UniProt Q9H079)	0.05 (inactive)
